This is part of a sample that, as a whole, favours compounds with a hit. Of some 83,000 tested, about 20% had one in any assay.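 The endpoint reported here, percent growth, reads 100 for growth as untreated, 0 for no net growth and -100 for all cells dead.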 The source made the active and inactive calls. The calls were made as follows: active = growth percent below 10; inactive = the rest.
Tested on: MDA-MB-468 breast
Test: NCI-60 one-dose screen, 48 h (100 = growth as untreated, 0 = no growth, -100 = all killed)
Details: 10 µM unless noted

Row | Compound | growth
1 | COc1cc(-c2cc(=O)oc3cc(O)ccc23)c(OC)c2c1OCO2 | 67.7% (inactive)
2 | Clc1ccc(-c2cc(-c3ccccc3)nc(NCCNc3ccnc4cc(Cl)ccc34)n2)cc1 | -79.6% (active)
3 | CSc1nccc(-c2c(-c3ccc(F)c(OCc4ccc(F)cc4)c3)nc3sccn23)n1 | 23.3% (inactive)
4 | CC(=O)c1cc2c(N)c(C(=O)Nc3cncc4ccccc34)sc2nc1C | 97% (inactive)
5 | Cc1cc(=O)oc2cc(Oc3nc(-c4ccc(Cl)cc4)cn4c(-c5ccc(Cl)cc5)cnc34)ccc12 | 84.8% (inactive)
6 | Cc1ccc(S(=O)(=O)Oc2ccc(NC(=O)c3ccc(Cl)cc3)cc2)cc1 | 95.2% (inactive)
7 | COc1cc(C(=O)c2cc(C(C)=O)c3ccc(C)cn23)cc(OC)c1OC | -2.89% (active)
8 | CCOC(=O)CCC[P+](c1ccccc1)(c1ccccc1)c1ccccc1 | 6.56% (active)
9 | CO[C@H](C(=O)[C@@H](O)[C@@H](C)O)[C@@H]1Cc2cc3cc(O[C@H]4C[C@@H](O[C@H]5C[C@@H](O)[C@H](O)C(C)O5)[C@H](O)C(C)O4)c(C)c(O)c3c(O)c2C(=O)[C@H]1O[C@H]1C[C@@H](O[C@H]2C[C@@H](O[C@H]3C[C@@H](OC)[C@H](O)C(C)O3)[C@@H](O)C(C)O2)C(O)(O)C(C)O1 (stereo not given in full) | -30.2% (active)
10 | O=CN1N=C(c2cccc(Nc3ccncc3)c2)CC1c1ccc2c(c1)OCO2 (stereo not given) | 88.7% (inactive)
11 | N#Cc1cccc(-c2cc(-c3ccc4c(c3)OCCO4)[nH]n2)c1 | 18.6% (inactive)
12 | Brc1cccc(-c2nc(-c3ccc4c(c3)OCCO4)co2)c1 | 34.9% [25 µM] (inactive)
13 | COc1ccc(Nc2nnc(-c3ccc(OC)c(OC)c3)o2)cc1 | 90.8% (inactive)
14 | COc1cccc(-c2nc3sccn3c2-c2ccnc(NCCNS(=O)(=O)c3ccccc3)c2)c1 | 16.2% (inactive)
15 | CC[C@H](CO)Nc1ccc2ncc(C#Cc3cncc(C(=O)Nc4ccc(CN5CCN(C)CC5)c(C(F)(F)F)c4)c3)n2n1 | -67.8% (active)
16 | C=CCn1c(SCC(=O)Nc2ccc(C(=O)/C=C/c3ccc(Cl)cc3)cc2)nnc1-c1cc(-c2ccccc2)nc2ccccc12 | 61.6% (inactive)
17 | NC(=O)c1cccc(-n2ccc3cc(NC(=O)Nc4ccc(N5CCOCC5)c(C(F)(F)F)c4)ccc32)n1 | 0.818% (active)
18 | O=C1NN(C(=O)c2ccc(O)cc2)C(c2ccccc2)=N/C1=C\c1cn(-c2ccccc2)nc1-c1ccccc1 | 110% (inactive)
19 | COc1cc(C2CC(=O)c3c(C)nn(-c4nc5ccccc5[nH]4)c3C2)cc(OC)c1OC (stereo not given) | 82% (inactive)
20 | COc1ccc(C(=O)N=Nc2c(O)n(C)c3ccccc23)cc1 | 95.2% (inactive)

Row | Compound | growth
21 | COc1ccc(-n2c(C(O)c3ccccc3)nn(CN3CCOCC3)c2=S)cc1 (stereo not given) | 97.5% (inactive)
22 | CC(C)C1=C[C@@]23CC[C@H]4[C@](C)(COCCC#N)CCC[C@]4(C)[C@H]2C[C@@H]1[C@@H]1[C@H]3[C@@H](OCCC#N)CC[C@@H]1OCCC#N | -4.51% (active)
23 | Cc1cc(/C=C2\SC(=Nc3ccccc3)N(C3CCCC3)C2=O)c(C)n1-c1ccc(Cl)cc1 | -84.2% (active)
24 | O=C1c2ccccc2C(=O)c2cc(Cn3cc[n+](Cc4ccc5ccccc5c4)c3)ccc21 | -32.2% (active)
25 | COc1cc(/C=C/C(=O)c2ccc(NC(=O)COc3cccc4cccnc34)cc2)cc(OC)c1OC | 75.6% (inactive)
26 | COc1cc(/C=C/C(=O)c2ccc(-n3cc(CN4CCN(c5cc6c(cc5F)c(=O)c(C(=O)O)cn6C5CC5)CC4)nn3)cc2)ccc1O | 64.8% (inactive)
27 | Nc1ncnc2nc(Br)[nH]c12 | 102% (inactive)
28 | COc1cc(C(=O)Nc2cc(O)c(C/C=C(\C)CCC=C(C)C)c(O)c2)cc2c1O[C@]1(C)CC[C@@H](O)C(C)(C)[C@H]1C2 | 3.89% (active)
29 | COc1ccc(CCN=Cc2ccc(Cl)cc2)cc1OC | 117% (inactive)
30 | Nc1nc(-c2ccccn2)cc(-c2cc(-c3ccccn3)nc(N)n2)n1 | 98.7% (inactive)
31 | Cc1ccc(NC(=S)/N=c2/n(-c3ccccc3)nc3n2CCN3C2=NCCN2)cc1 | 104% (inactive)
32 | O=C(NCCCNC(=O)OCc1ccc2c(Br)cc(Br)c(O)c2n1)OCc1ccc2c(Br)cc(Br)c(O)c2n1 | -72% (active)
33 | COc1cccc2cc(-c3cc4ccccc4[nH]3)/c(=N\NC(=O)c3ccc(Cl)cc3)oc12 | -2.01% (active)
34 | CC1=C(C)C(=O)C(Nc2ccc(C)c(C)c2)=C(Br)C1=O | 1.26% (active)
35 | Cn1c(C(N)=O)cc2c1-c1nc(Nc3ccccc3)ncc1CCC2 | 53.4% (inactive)
36 | COc1ccc(OC)c(Nc2nc3nonc3nc2Nc2cccc(Br)c2)c1 | 0.0908% (active)
37 | Nc1nc(-c2cccc([N+](=O)[O-])c2)c(N=Nc2ccccc2)s1 | 11.5% (inactive)
38 | NC1=C(Br)C(=O)c2ncccc2C1=O | -14.8% (active)
39 | O=C1c2cc(Cl)ccc2S(=O)(=O)c2c(NCCCNCCO)nc3ccccc3c21 | -14.1% (active)
40 | Cc1cc(N(CCCNc2ccnc3cc(Cl)ccc23)Cc2ccc3c(c2)OCO3)nc(N2CCOCC2)n1 | -14.4% (active)
